# Experimental data: PubChem BioAssay (NCATS)
# Values without a mark were called inactive. Records with an inconclusive call do not appear. Activity calls are given as the source filed them. Unless noted, the call rests on the fitted dose curve; in most records, active means well fitted curve in either direction with a large enough effect (not every such curve was filed as active); inconclusive means small, poorly fitted or top-dose-only effect, or another doubt; inactive means flat fitted curve, though single readings scatter.
# How the values were obtained:
# [1] = target: Lysosomal acid glucosylceramidase (Homo sapiens) (UniProt P04062); assay: Glucocerebrosidase-p2 (AID 348; in the data active means potency below about 10 µM; further: potency means the concentration at half of the fitted maximal effect); conditions: purified GBA, blue fluorogenic substrate, 40 min
# Sequence of Lysosomal acid glucosylceramidase (Homo sapiens) (P04062 whole entry, looked up): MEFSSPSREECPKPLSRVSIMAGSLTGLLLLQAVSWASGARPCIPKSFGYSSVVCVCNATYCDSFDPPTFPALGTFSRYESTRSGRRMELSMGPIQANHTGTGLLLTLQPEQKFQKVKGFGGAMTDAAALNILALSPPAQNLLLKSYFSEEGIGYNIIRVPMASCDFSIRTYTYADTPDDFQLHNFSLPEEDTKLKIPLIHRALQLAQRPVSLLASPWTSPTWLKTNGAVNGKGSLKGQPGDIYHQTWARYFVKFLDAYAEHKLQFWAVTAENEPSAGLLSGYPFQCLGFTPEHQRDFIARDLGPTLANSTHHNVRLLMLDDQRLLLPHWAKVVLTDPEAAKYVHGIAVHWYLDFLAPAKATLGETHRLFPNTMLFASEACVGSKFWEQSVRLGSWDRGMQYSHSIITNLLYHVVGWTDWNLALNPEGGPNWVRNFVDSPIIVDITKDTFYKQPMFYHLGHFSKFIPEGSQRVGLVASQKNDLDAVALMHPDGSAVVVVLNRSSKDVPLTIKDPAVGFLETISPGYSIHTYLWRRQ
# Outline: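 Normal human glucocerebrosidase (0.2 nM) with blue fluorogenic substrate (80 uM final) in citrate/phosphate pH 5.9 with 10mM sodium taurocholate, 0.01% tween-20; 40 min RT, NaOH/glycine stop; fluorescence Ex 365/Em 440; AC50 from a titration from 0.6 nM upwards.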
# [2] = AP1 Signaling Pathway (AID 357); conditions: ME-180 AP-1-bla reporter, EGF-induced, beta-lactamase ratio, 5 h; at 7.69 µM (top of the series) unless noted;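 further: ME-180 reporter cells stimulated with EGF at its EC50 level; on the % scale 0 is the no-effect control and ±100 the full control effect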
# Outline: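 Modulation of EGF-driven AP-1 transcription was assessed with a beta-lactamase reporter in ME-180 cells. Compound and EC50 EGF were co-incubated 5 hours at 37 °C before 2.5-hour CCF4 loading at room temperature and dual-emission reading.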
# [3] = NFAT Signaling Pathway (AID 444); conditions: Jurkat NFAT-bla M1, carbachol, beta-lactamase ratio, 5 h; at 7.69 µM (top of the series) unless noted;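 further: carbachol stimulus at about its EC50 of 1 µM final; on the % scale 0 is the no-effect control and ±100 the full control effect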
# Outline: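 Read-out: CCF4 FRET ratio (460 nm/530 nm) after 1 h RT dye loading, used for %activity and AC50 from titration series. Cells: Jurkat NFAT-β-lactamase/M1 line, treated with compound plus 1 uM carbachol for 5 h, 37 °C.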
# [4] = Stat Signaling Pathway (AID 446); conditions: ME-180 SIE beta-lactamase reporter, IL-6 stimulated, 5 h; at 7.69 µM (top of the series) unless noted;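 further: ME-180 cervical cancer cells given 40 pM IL-6 alongside compound; SIE-controlled beta-lactamase reporter measured as 460/530 nm FRET emission ratio; on the % scale 0 is the no-effect control and ±100 the full control effect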
# Outline: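 FRET read-out (405 nm excitation, 460/530 nm emission) of a beta-lactamase reporter under a STAT-inducible element in ME-180 cervical carcinoma cells. Cells with compound receive 40 pM IL-6 for 5 h. Values are normalised to AC90 stimulation and AC90 JAK-inhibitor controls.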
# [5] = target: Glucocorticoid receptor (Homo sapiens) (UniProt P04150); assay: GR-GFP Redistribution (AID 450;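 active means compounds whose dose series gives a full or clear partial fitted curve of increased nuclear translocation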; further: potency means the concentration at half of the fitted maximal effect); conditions: U2OS GR-GFP nuclear translocation, laser cytometry, 2 h
# Sequence of Glucocorticoid receptor (Homo sapiens) (P04150 whole entry, looked up, the tested form may be a part): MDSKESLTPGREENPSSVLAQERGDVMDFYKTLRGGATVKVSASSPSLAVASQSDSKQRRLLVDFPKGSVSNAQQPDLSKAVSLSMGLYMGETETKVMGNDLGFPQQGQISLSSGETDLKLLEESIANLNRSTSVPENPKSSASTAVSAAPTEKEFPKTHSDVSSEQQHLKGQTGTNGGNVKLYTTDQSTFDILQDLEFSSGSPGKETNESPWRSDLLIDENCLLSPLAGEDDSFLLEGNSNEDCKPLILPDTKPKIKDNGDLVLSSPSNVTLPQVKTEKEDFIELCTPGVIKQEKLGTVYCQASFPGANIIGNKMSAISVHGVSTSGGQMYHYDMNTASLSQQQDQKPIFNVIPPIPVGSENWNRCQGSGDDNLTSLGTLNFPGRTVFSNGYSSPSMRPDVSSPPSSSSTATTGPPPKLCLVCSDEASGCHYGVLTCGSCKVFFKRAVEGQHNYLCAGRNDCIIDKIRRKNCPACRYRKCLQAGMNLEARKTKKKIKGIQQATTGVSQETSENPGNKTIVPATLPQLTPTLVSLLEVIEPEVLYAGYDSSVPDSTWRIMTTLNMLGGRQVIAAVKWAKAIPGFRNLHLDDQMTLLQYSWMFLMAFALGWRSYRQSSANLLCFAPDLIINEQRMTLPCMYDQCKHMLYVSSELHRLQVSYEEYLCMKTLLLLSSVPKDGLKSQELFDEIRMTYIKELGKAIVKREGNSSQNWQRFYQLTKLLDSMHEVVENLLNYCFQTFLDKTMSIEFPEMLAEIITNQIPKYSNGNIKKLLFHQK
# [6] = target: Glucocorticoid receptor (Homo sapiens) (UniProt P04150); assay: GR-EFC Redistribution (AID 451; calls by dose curve; further: potency means the concentration at half of the fitted maximal effect); conditions: CHO-K1 GR-EFC translocation, beta-gal luminescence, 2 h
# Outline: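 Translocation of GR-ED fusion to nuclear EA restores b-gal, read by luminescence after 1 h room-temperature detection. Engineered CHO-K1 biosensor cells, 1,000/well, exposed 2 h at 37 C to titrations up to 46 uM final.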
# [7] = target: Mitogen-activated protein kinase 10 (Mus musculus) (UniProt Q61831); assay: JNK3 AlphaScreen Assay (AID 530); conditions: JNK3 lysate, c-Jun phosphorylation; series mostly up to 11.4 µM;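 further: kinase came from lysate of stimulated human HepG2 cells; signal reports phosphorylation of biotinylated GST-cJun 1-79 at Ser73 with 10 µM ATP; on the % scale 0 is the no-effect control and ±100 the full control effect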
# Outline: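 qHTS titrations with 15 min compound pre-incubation before adding ATP (10 uM final). Read-out: AlphaScreen of Ser73-phosphorylated biotin-GST-cJun using HepG2 lysate JNK3 activated by IL-1β and TNFα.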
# [8] = target: 3',5'-cyclic-AMP phosphodiesterase 4B (Homo sapiens) (UniProt Q07343); assay: qHTS Assay for Inhibitors of PDE-IV (AID 607; active means well fitted activation curve with a large enough effect in the main read-out, with a control signal flat, not every such curve was filed as active; further: % of control where 0% means no effect); conditions: HEK293 ACTOne CNG channel cells, membrane potential fluorescence; series mostly up to 22.9 µM
# Sequence of 3',5'-cyclic-AMP phosphodiesterase 4B (Homo sapiens) (Q07343 whole entry, looked up): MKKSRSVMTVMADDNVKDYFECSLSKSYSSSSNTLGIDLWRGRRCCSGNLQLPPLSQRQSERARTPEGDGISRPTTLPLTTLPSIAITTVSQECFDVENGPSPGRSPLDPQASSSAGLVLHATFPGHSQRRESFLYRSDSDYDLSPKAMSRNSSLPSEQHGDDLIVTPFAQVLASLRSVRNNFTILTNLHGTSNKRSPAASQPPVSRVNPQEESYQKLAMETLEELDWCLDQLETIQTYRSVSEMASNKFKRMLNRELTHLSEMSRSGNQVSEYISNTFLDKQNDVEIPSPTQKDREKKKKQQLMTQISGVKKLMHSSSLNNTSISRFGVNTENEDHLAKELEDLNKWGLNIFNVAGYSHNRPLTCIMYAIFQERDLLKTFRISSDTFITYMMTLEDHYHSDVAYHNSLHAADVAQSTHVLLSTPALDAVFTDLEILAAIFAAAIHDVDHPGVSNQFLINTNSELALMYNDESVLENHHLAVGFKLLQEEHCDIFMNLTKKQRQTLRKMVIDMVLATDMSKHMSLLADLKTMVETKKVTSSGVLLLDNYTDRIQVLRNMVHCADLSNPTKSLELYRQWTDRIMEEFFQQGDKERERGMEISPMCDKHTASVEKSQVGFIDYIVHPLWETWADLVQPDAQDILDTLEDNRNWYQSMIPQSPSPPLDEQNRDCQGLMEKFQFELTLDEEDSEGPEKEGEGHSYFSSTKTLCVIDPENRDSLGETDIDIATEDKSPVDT
# Outline: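 Cell-based read-out of cAMP via a modified cyclic nucleotide-gated channel and membrane potential dye (535/590 nm) in HEK293 cells expressing PDE4 endogenously. Compounds tested up to 22.9 uM final; 100 uM RO 20-1724 reference.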
# [9] = target: Cytochrome P450 2D6 (Homo sapiens) (UniProt P10635); assay: qHTS Assay for Inhibitors and Substrates of Cytochrome P450 2D6 (AID 891; active means well fitted curve in the direction sought with a large enough effect; an effect the other way counts as inactive or inconclusive; further: nearly all actives have a fitted effect of over 60% in size; further: potency means the concentration at half of the fitted maximal effect); conditions: recombinant CYP2D6, luciferin-ME EGE luminescence; series mostly up to 11.4 µM
# Sequence of Cytochrome P450 2D6 (Homo sapiens) (P10635 whole entry, looked up): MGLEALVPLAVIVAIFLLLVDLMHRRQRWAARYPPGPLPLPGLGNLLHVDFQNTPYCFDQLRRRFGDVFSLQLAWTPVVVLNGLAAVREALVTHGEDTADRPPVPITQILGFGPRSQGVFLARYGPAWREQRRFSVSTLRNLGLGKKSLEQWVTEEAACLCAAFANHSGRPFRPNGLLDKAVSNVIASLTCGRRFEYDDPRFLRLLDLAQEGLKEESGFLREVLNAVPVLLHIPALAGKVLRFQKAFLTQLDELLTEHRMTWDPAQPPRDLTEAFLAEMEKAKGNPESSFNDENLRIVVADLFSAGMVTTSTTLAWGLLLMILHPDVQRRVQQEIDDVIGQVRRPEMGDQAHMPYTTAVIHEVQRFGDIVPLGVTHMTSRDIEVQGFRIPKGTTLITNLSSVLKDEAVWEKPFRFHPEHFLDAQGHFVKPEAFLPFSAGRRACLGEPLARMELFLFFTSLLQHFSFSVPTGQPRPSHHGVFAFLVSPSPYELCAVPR
# Outline: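 Luminescent read-out of luciferin formed by 5 nM human CYP2D6 demethylating 30 uM Luciferin-ME EGE (Km level) over 60 min at room temperature after NADPH regeneration addition. Data normalized to full inhibition by 1.43 uM quinidine.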
# [10] = target: Cytochrome P450 2C19 (Homo sapiens) (UniProt P33261); assay: qHTS Assay for Inhibitors and Substrates of Cytochrome P450 2C19 (AID 899; active means well fitted curve in the direction sought with a large enough effect; an effect the other way counts as inactive or inconclusive; further: nearly all actives have a fitted effect of over 60% in size; further: potency means the concentration at half of the fitted maximal effect); conditions: recombinant CYP2C19, luciferin-H EGE luminescence; series mostly up to 11.4 µM
# Sequence of Cytochrome P450 2C19 (Homo sapiens) (P33261 whole entry, looked up): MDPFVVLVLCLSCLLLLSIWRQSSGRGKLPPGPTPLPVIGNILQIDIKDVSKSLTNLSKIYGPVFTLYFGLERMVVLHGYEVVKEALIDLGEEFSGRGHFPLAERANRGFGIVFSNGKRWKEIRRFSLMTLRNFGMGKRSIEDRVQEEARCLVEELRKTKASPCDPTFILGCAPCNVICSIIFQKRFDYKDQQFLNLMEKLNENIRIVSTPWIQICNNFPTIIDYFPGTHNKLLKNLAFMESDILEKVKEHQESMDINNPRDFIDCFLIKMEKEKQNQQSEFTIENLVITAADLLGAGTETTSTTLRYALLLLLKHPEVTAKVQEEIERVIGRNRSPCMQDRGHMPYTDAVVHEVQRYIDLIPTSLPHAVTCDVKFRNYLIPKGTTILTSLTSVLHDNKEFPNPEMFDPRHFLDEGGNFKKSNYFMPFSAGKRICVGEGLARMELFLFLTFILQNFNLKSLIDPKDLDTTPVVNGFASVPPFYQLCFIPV
# Outline: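 Reactions contain 5nM enzyme, 10uM Luciferin-H EGE (KM) and 50mM KPO4; compound preincubates 10 min at 37C, NADPH regeneration starts turnover for 60 min. Luminescence after detection reagent gives activity.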
# [11] = qHTS Assay for Identification of Small Molecule Agonists for Hypoxia Response Element Signaling Pathway (AID 914; active means well fitted activation curve with a large enough effect in the signal ratio, with a control signal flat, not every such curve was filed as active; the % refers to the signal ratio; further: % of control where 0% means no effect); conditions: ME-180 (cervical carcinoma) HRE-bla reporter, beta-lactamase ratio, CoCl2, 17 h; activation: stronger effect = higher value
# Outline: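 qHTS titration; ME-180 HRE-bla cells; EC50 CoCl2 co-treatment, 17 h at 37 degrees Celsius; CCF4 dye, ex 405nm, em 460nm and 530nm; %Activity from ratio; AC50.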
# [12] = target: Cytochrome P450 3A4 (Homo sapiens) (UniProt P08684); assay: qHTS Assay for Activators of Cytochrome P450 3A4 (AID 885; active means well fitted curve in the direction sought with a large enough effect; an effect the other way counts as inactive or inconclusive; further: nearly all actives have a fitted effect of over 65% in size); conditions: recombinant CYP3A4, Luciferin-PPXE luminescence, 60 min; series mostly up to 11.4 µM
# Sequence of Cytochrome P450 3A4 (Homo sapiens) (P08684 whole entry, looked up): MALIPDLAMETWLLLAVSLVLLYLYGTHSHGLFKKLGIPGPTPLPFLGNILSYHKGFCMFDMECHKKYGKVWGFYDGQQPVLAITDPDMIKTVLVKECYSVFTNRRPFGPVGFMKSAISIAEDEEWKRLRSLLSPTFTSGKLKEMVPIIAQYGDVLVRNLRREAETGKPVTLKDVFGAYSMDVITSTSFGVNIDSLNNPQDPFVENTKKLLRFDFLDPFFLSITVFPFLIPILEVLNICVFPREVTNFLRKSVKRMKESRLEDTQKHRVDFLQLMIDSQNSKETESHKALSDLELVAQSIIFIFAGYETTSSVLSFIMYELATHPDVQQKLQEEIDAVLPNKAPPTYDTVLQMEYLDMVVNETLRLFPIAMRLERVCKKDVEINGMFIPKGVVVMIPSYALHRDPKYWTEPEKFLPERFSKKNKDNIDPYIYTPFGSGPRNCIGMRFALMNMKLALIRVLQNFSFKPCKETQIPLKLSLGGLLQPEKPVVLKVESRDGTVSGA
# Outline: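 Luminescent readout of luciferin formed from 25 uM Luciferin-PPXE (KM level) by 20 nM CYP3A4 in 200 mM KPO4, with 60 min NADPH-driven reaction at room temperature after 10 min compound exposure. Ketoconazole (57 uM) defined 100% inhibition.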
SMILES,Potency [1],"activity change, negative = inhibition [2]","activity change, negative = inhibition [3]","activity, negative = inhibition [4]",Potency [5],Potency [6],Potency [7],Potency [8],Potency [9],Potency [10],activation [11],Potency [12]
O=C1c2ccccc2C(=O)c2c1ccc(N1C(=O)c3ccccc3C1=O)c2-c1c(N2C(=O)c3ccccc3C2=O)ccc2c1C(=O)c1ccccc1C2=O,> 11.4 µM,-8.78%,-22.9%,12%,> 46 µM,> 9.22 µM,inactive,inactive,inactive,inactive,–,–
CC(C)Cn1cnc2c(SCc3ccccn3)nc(N)nc21,> 11.4 µM,-13.7%,8.93%,-1.91%,> 46 µM,> 9.22 µM,inactive,inactive,–,–,13.1%,–
CN(C)Cc1c[nH]c2nc[nH]c(=O)c12,> 11.4 µM,1.16%,-5.56%,1.72%,> 46 µM,> 9.22 µM,inactive,inactive,inactive,–,–,–
NC[C@@H](O)CSCc1ccc(Cl)cc1,> 11.4 µM,-2.84%,21.3%,0.417%,> 46 µM,> 9.22 µM,inactive,inactive,3.16 µM (active),–,–,–
O=C1c2cccc([N+](=O)[O-])c2C(=O)N1c1ncn[nH]1,> 11.4 µM,-5.78%,7.45%,4.03%,> 46 µM,> 9.22 µM,inactive,inactive,–,inactive,–,inactive
O=[N+]([O-])c1cccc(/C=N\NC2=CS(=O)(=O)C=C2)c1,> 11.4 µM,4.95%,14.6%,5.97%,> 46 µM,> 9.22 µM,inactive,inactive,–,–,1.06%,–
CN1CCN(CN2C(=O)C3C4C=CC(C3C2=O)C2C3C(=O)N(CN5CCN(C)CC5)C(=O)C3C42)CC1 (centres undefined),> 11.4 µM,4.11%,4.36%,11%,> 46 µM,> 9.22 µM,inactive,inactive,inactive,–,–,–
O=C(O)[C@@H](Br)[C@@H](Br)c1ccccc1[N+](=O)[O-],> 11.4 µM,3.89%,10.2%,-0.793%,> 46 µM,> 9.22 µM,inactive,inactive,–,–,6.66%,–
CC(=O)[C@H](C(=N)C#N)C(=O)Nc1ccccc1,> 11.4 µM,-0.768%,-3.12%,13.1%,> 46 µM,> 9.22 µM,inactive,inactive,–,inactive,–,–
c1ccc(-c2cnc(-c3ccc(-c4ncc(-c5ccccc5)o4)cc3)o2)cc1,> 11.4 µM,-0.667%,14.2%,-0.742%,> 46 µM,> 9.22 µM,inactive,inactive,–,–,15%,–
Nc1ccc(-c2ccc(Nc3cc(S(=O)(=O)O)c(N)c4c3C(=O)c3ccccc3C4=O)cc2)c(S(=O)(=O)O)c1,> 11.4 µM,3.81%,-2.33%,-2.95%,> 46 µM,> 9.22 µM,inactive,inactive,–,–,-7.34%,–
CC1(C)[C@@H]2CC[C@@]1(CS(=O)(=O)Nc1ccccc1)C(=O)C2,> 11.4 µM,-11.4%,4.16%,-7%,> 46 µM,> 9.22 µM,inactive,inactive,–,2 µM (active),–,–
Cc1cc(=O)[nH]c2cc3oc4ccccc4c3cc12,> 11.4 µM,6.73%,8.67%,-1.36%,> 46 µM,> 9.22 µM,inactive,inactive,–,–,-6.85%,–
CC(=O)/C(=C\c1ccccc1F)C(=O)c1ccccc1,> 11.4 µM,-4.86%,2.06%,-1.38%,> 46 µM,> 9.22 µM,inactive,inactive,–,2 µM (active),–,inactive
